Data reported in the antibiotic and cytotoxicity screens of Wong et al. (2023).
About 3,300 (8.5%) of roughly 39,000 compounds were called active. The sample as a whole holds a higher share of actives than the screen did.

Each compound was assayed on HepG2 (assay: cytotoxicity call (relative viability < 0.9)). Conditions: 10 µM.
With `O=C(CN1CCOCC1)NCC[C@@H]1CC[C@@H](NC(=O)c2ccccc2F)[C@@H](CO)O1` the cytotoxicity call was “inactive”.
With `Cc1noc(C)c1S(=O)(=O)Nc1ccc2c(c1)C(=O)N([C@H](C)CO)C[C@@H](C)[C@H](CN(C)CC1CC1)O2` the cytotoxicity call was “inactive”.
With `C[C@H](CO)N1C[C@H](C)[C@@H](CN(C)C(=O)Nc2cccc3ccccc23)Oc2ccc(NC(=O)Nc3ccccc3)cc2C1=O` the cytotoxicity call was “inactive”.
With `CCN(CC)CCOc1ccc2c(c1)C(=O)c1cc(OCCN(CC)CC)ccc1-2` the cytotoxicity call was “active”.
For `C[C@@H]1CN([C@@H](C)CO)C(=O)c2cc(NC(=O)C3CCCCC3)ccc2O[C@@H](C)CCCCO[C@H]1CN(C)Cc1ccc(C(F)(F)F)cc1`, the cytotoxicity call was “active”.
In the case of `Cc1ccc(S(=O)(=O)N[C@@H](Cc2ccccc2)C(=O)NCCCn2cc(-c3cccc(/C=C/C(=O)NO)c3)nn2)cc1`, the cytotoxicity call is reported as “active”.
For `CN(C)S(=O)(=O)N1CCN(CC(=O)Nc2ccc(Br)cc2)CC1`, the cytotoxicity call was “inactive”.
For `COc1ccc(S(=O)(=O)Nc2ccc3c(c2)C(=O)N([C@@H](C)CO)C[C@H](C)[C@H](CN(C)S(=O)(=O)c2ccc(Cl)cc2)OCCCC[C@H](C)O3)cc1`, the cytotoxicity call was “inactive”.
With `Cc1noc(C)c1S(=O)(=O)N(C)C[C@@H]1OCCCC[C@@H](C)Oc2ccc(NC(=O)Nc3ccccc3)cc2C(=O)N([C@@H](C)CO)C[C@@H]1C` the cytotoxicity call was “inactive”.
With `COC(=O)c1c(CC[C@@H](CO)NC(=O)N[C@H](Cc2ccccc2)Cn2cc(-c3ccccc3N)nn2)oc(C(C)=O)c1C(=O)OC` the cytotoxicity call was “inactive”.
`OCc1ncc[nH]1` was tested, and the cytotoxicity call was “inactive”.
In the case of `COc1ccc(NC(=O)N(C)C[C@H]2Oc3c(NC(=O)c4cnccn4)cccc3C(=O)N([C@H](C)CO)C[C@@H]2C)cc1`, the cytotoxicity call is reported as “inactive”.
With `C[C@@H]1CCCCO[C@H](CN(C)S(=O)(=O)c2ccccc2)[C@H](C)CN([C@H](C)CO)C(=O)c2cc(NS(=O)(=O)c3ccc(Cl)cc3)ccc2O1` the cytotoxicity call was “inactive”.
In the case of `O=C(O)C[C@@H]1C=C[C@H](NC(=O)c2ccncc2)[C@@H](CO)O1`, the cytotoxicity call is reported as “inactive”.
With `C[C@@H]1CCCCO[C@@H](CN(C)Cc2ccc3c(c2)OCO3)[C@@H](C)CN([C@H](C)CO)C(=O)c2cc(NC(=O)c3ccccc3)ccc2O1` the cytotoxicity call was “inactive”.
`C[C@H](CO)N1C[C@H](C)[C@H](CN(C)Cc2ccc(Cl)c(Cl)c2)Oc2ccc(NC(=O)Nc3ccc(F)cc3)cc2C1=O` was tested, and the cytotoxicity call was “active”.
For `COCCNC(=O)C[C@H]1CC[C@H]2[C@@H](COC[C@H](O)CN2C(=O)Nc2ccccc2OC)O1`, the cytotoxicity call was “inactive”.
`C[C@H]1CCCCO[C@@H](CN(C)Cc2ccc(Cl)c(Cl)c2)[C@@H](C)CN([C@@H](C)CO)C(=O)c2cc(NC(=O)Nc3ccc(C(F)(F)F)cc3)ccc2O1` was tested, and the cytotoxicity call was “inactive”.
For `CC(C)CC#Cc1ccc2c(c1)O[C@H](CN(C)C(=O)C1CCOCC1)[C@@H](C)CN([C@@H](C)CO)S2(=O)=O`, the cytotoxicity call was “inactive”.
`Cc1noc(C)c1NC(=O)N(C)C[C@H]1Oc2c(NC(=O)C3CC3)cccc2C(=O)N([C@H](C)CO)C[C@H]1C` was tested, and the cytotoxicity call was “inactive”.
With `Cc1noc(C)c1NC(=O)Nc1ccc2c(c1)CC(=O)N([C@@H](C)CO)C[C@@H](C)[C@H](CN(C)C(=O)NC(C)C)O2` the cytotoxicity call was “inactive”.
In the case of `C[C@H](CO)N1C[C@H](C)[C@@H](CN(C)Cc2ccc(Oc3ccccc3)cc2)Oc2ccc(NS(=O)(=O)c3ccc(Cl)cc3)cc2C1=O`, the cytotoxicity call is reported as “inactive”.
For `COCC#Cc1cnc2c(c1)C(=O)N([C@H](C)CO)C[C@H](C)[C@H](CN(C)S(=O)(=O)c1ccccc1)O2`, the cytotoxicity call was “inactive”.
For `O=C(Nc1ccc2c(c1)[C@@H]1C[C@@H](CC(=O)N3CCc4ccccc4C3)O[C@H](CO)[C@@H]1O2)C1CCOCC1`, the cytotoxicity call was “inactive”.
`COc1ccc(CNC(=O)N(C)C[C@@H]2OCc3ccccc3-c3c(n(C)c4ccccc34)C(=O)N([C@@H](C)CO)C[C@@H]2C)cc1` was tested, and the cytotoxicity call was “inactive”.
`C[C@@H]1CCCCO[C@@H](CN(C)CC2CCCCC2)[C@H](C)CN([C@@H](C)CO)C(=O)c2cc(NS(=O)(=O)c3ccc(F)cc3)ccc2O1` was tested, and the cytotoxicity call was “active”.
`C[C@@H]1CN([C@@H](C)CO)C(=O)Cc2cc(NC(=O)CCC(F)(F)F)ccc2O[C@@H]1CN(C)S(=O)(=O)c1cn(C)cn1` was tested, and the cytotoxicity call was “inactive”.
In the case of `C[C@@H]1CCCCO[C@@H](CN(C)Cc2ccc3c(c2)OCO3)[C@H](C)CN([C@H](C)CO)C(=O)c2cc(NC(=O)Nc3ccc(C(F)(F)F)cc3)ccc2O1`, the cytotoxicity call is reported as “active”.
With `C[C@@H]1CN([C@H](C)CO)C(=O)c2cccc(NS(C)(=O)=O)c2O[C@H]1CN(C)C(=O)Nc1ccc(F)cc1` the cytotoxicity call was “inactive”.
`Cc1ccc(S(=O)(=O)Nc2ccc3c(c2)CC(=O)N([C@@H](C)CO)C[C@@H](C)[C@@H](CN(C)C(=O)NC(C)C)O3)cc1` was tested, and the cytotoxicity call was “inactive”.
With `CCOC(=O)CC1(C)NNC(=S)NN1` the cytotoxicity call was “inactive”.
`Cc1ccc(-c2ccc3c(c2)O[C@@H](CN(C)C(=O)CN(C)C)[C@@H](C)CN([C@H](C)CO)S3(=O)=O)cc1` was tested, and the cytotoxicity call was “inactive”.
`COc1ccc(NC(=O)Nc2ccc3c(c2)[C@H]2C[C@@H](CC(=O)N4CCN(C)CC4)O[C@H](CO)[C@H]2O3)cc1` was tested, and the cytotoxicity call was “inactive”.
For `CCN1C[C@]23CN(C(=O)c4cnccn4)C[C@@H](C[C@H]2S1(=O)=O)O3`, the cytotoxicity call was “inactive”.
In the case of `NC(=O)CSc1nc(N)cc(N)n1`, the cytotoxicity call is reported as “inactive”.
In the case of `COc1ccc(S(=O)(=O)Nc2ccc3c(c2)C(=O)N([C@@H](C)CO)C[C@@H](C)[C@H](CN(C)C(=O)C2CCCCC2)OCCCC[C@@H](C)O3)cc1`, the cytotoxicity call is reported as “inactive”.
For `COCC(=O)Nc1ccc2c(c1)C(=O)N(C)[C@H]1CC[C@@H](CC(=O)NC3Cc4ccccc4C3)O[C@@H]1CO2`, the cytotoxicity call was “inactive”.
For `O=C(C[C@@H]1C[C@H]2c3cc(NS(=O)(=O)c4ccc(F)cc4)ccc3O[C@H]2[C@H](CO)O1)NCc1cccc(F)c1`, the cytotoxicity call was “inactive”.
`C[C@@H]1[C@@H]([Si](C)(C)F)[C@H](CCO)O[C@@]12C(=O)N(Cc1cccc(N3C(=O)c4cccc5cccc3c45)c1)c1ccccc12` was tested, and the cytotoxicity call was “inactive”.
In the case of `CNC[C@@H]1OCCCC[C@H](C)Oc2ccc(NC(=O)c3ccncc3)cc2C(=O)N([C@@H](C)CO)C[C@@H]1C`, the cytotoxicity call is reported as “inactive”.
For `OC[C@H]1O[C@@H](O[C@H]2[C@H](O)[C@@H](O)[C@@H](O)O[C@@H]2CO)[C@H](O)[C@@H](O)[C@@H]1O`, the cytotoxicity call was “inactive”.
`Cc1ccc(S(=O)(=O)N(C)C[C@@H]2Oc3ncc(C#CCC(C)C)cc3C(=O)N([C@H](C)CO)C[C@H]2C)cc1` was tested, and the cytotoxicity call was “inactive”.
In the case of `O=C(C[C@H]1CC[C@@H]2[C@H](COC[C@H](O)CN2CC2CCOCC2)O1)N1CCOCC1`, the cytotoxicity call is reported as “inactive”.
With `O=C([C@@H]1[C@@H](CO)[C@@H]2Cn3c(cccc3=O)[C@@H]2N1CC1CCCC1)N1CCOCC1` the cytotoxicity call was “inactive”.
`O=C(CCNc1n[nH]c(=O)[nH]c1=O)N1CCOCC1` was tested, and the cytotoxicity call was “active”.
For `CCC(=C(CC)c1ccc(O)cc1)c1ccc(O)cc1`, the cytotoxicity call was “active”.
For `C[C@H]1CN([C@@H](C)CO)C(=O)Cc2cc(NS(=O)(=O)c3cccs3)ccc2O[C@H]1CN(C)Cc1ccncc1`, the cytotoxicity call was “inactive”.
With `C[C@H](CO)N1C[C@H](C)[C@H](CN(C)C(=O)NC2CCCCC2)OCCCC[C@H](C)Oc2ccc(NS(=O)(=O)c3cccs3)cc2C1=O` the cytotoxicity call was “inactive”.
`C[C@@H]1CN([C@@H](C)CO)C(=O)c2cc(NC(=O)CCCN(C)C)ccc2O[C@@H]1CN(C)S(=O)(=O)c1ccc(F)cc1` was tested, and the cytotoxicity call was “inactive”.
`Cc1cc(C)n(-c2nc3c(c(=O)n(CCN4CCOCC4)c(=O)n3C)n2C)n1` was tested, and the cytotoxicity call was “inactive”.
In the case of `C[C@@H]1CN([C@H](C)CO)C(=O)Cc2cc(NC(=O)NC3CCCCC3)ccc2O[C@@H]1CN(C)Cc1ccc(C(=O)Nc2ccccc2N)cc1`, the cytotoxicity call is reported as “active”.
For `CCCN(C)C[C@@H]1OCCCC[C@@H](C)Oc2ccc(NS(=O)(=O)c3cn(C)cn3)cc2C(=O)N([C@H](C)CO)C[C@@H]1C`, the cytotoxicity call was “inactive”.
In the case of `C[C@H]1CN([C@@H](C)CO)C(=O)Cc2cc(NC(=O)Nc3ccc4c(c3)OCO4)ccc2O[C@@H]1CN(C)Cc1ccc(Cl)c(Cl)c1`, the cytotoxicity call is reported as “inactive”.
With `C[C@H]1CN([C@@H](C)CO)C(=O)c2cccc(NS(C)(=O)=O)c2O[C@H]1CN(C)S(=O)(=O)c1ccc(Cl)cc1` the cytotoxicity call was “inactive”.
With `COCOc1ccc2cc(Br)ccc2c1-c1c(OCOC)ccc2cc(Br)ccc12` the cytotoxicity call was “active”.
With `CC(=O)Nc1ccccc1` the cytotoxicity call was “inactive”.
With `COc1ccc(S(=O)(=O)Nc2ccc3c(c2)CC(=O)N([C@@H](C)CO)C[C@@H](C)[C@H](CN(C)Cc2ccc(-c4ccccc4)cc2)O3)cc1` the cytotoxicity call was “active”.
In the case of `COc1ccc2c3c([nH]c2c1)[C@H](CO)N(Cc1ccccc1)C[C@]13CCN(CC1)C(=O)Nc1cccc(c1)F`, the cytotoxicity call is reported as “inactive”.
For `CC(C)NC(=O)Nc1cccc2c1O[C@@H](CN(C)S(=O)(=O)c1ccc(F)cc1)[C@@H](C)CN([C@@H](C)CO)C2=O`, the cytotoxicity call was “inactive”.
In the case of `CC(Cc1ccc(O)c(O)c1)(NN)C(=O)O` (centres undefined), the cytotoxicity call is reported as “active”.
In the case of `COC1=C(OC)C(=O)C(CC=C(C)CCC=C(C)CCC=C(C)CCC=C(C)CCC=C(C)CCC=C(C)CCC=C(C)CCC=C(C)CCC=C(C)CCC=C(C)C)=C(C)C1=O`, the cytotoxicity call is reported as “inactive”.
With `CCCNC(=O)N1C[C@@H](O)COC[C@H]2O[C@@H](CC(=O)NCCCN3CCOCC3)CC[C@@H]21` the cytotoxicity call was “inactive”.
For `C[C@H]1CN([C@@H](C)CO)C(=O)Cc2cc(NC(=O)Nc3ccccc3)ccc2O[C@@H]1CN(C)Cc1ccc(C(=O)Nc2ccccc2N)cc1`, the cytotoxicity call was “inactive”.
For `Cc1noc(C)c1NC(=O)N(C)C[C@H]1Oc2ccc(NC(=O)c3ccncc3)cc2C(=O)N([C@@H](C)CO)C[C@H]1C`, the cytotoxicity call was “inactive”.
`N[C@@H](Cn1ccc(=O)c(O)c1)C(=O)O` was tested, and the cytotoxicity call was “inactive”.
With `C[C@@H]1CCCCO[C@@H](CN(C)C(=O)NC2CCCCC2)[C@H](C)CN([C@@H](C)CO)C(=O)c2cc(NC(=O)c3ccncc3)ccc2O1` the cytotoxicity call was “inactive”.
`C[C@@H]1CCCCO[C@@H](CN(C)C(=O)Cc2ccccc2)[C@H](C)CN([C@H](C)CO)C(=O)c2cc(NC(=O)Nc3ccc(F)cc3)ccc2O1` was tested, and the cytotoxicity call was “active”.
`CC(=O)C1CCC2C3CC=C4CC(O)CCC4(C)C3CCC12C` (centres undefined) was tested, and the cytotoxicity call was “inactive”.
For `C[C@@H]1CCCCO[C@H](CN(C)Cc2ccc3c(c2)OCO3)[C@@H](C)CN([C@H](C)CO)C(=O)c2cc(NC(=O)Nc3ccc(F)cc3)ccc2O1`, the cytotoxicity call was “active”.
